Screening data as filed in PubChem BioAssay.
PINK1 expr mod: PINK1 expression modulation. PINK1 immunofluorescence, high-content cytometry, 24 h. Potency, µM (doses to about 76.6 µM), most hits filed as activators. 410,000 compounds, 0.2% hits. AID 624263; active = well fitted activation curve with a large enough effect; inconclusive = small, poorly fitted or top-dose-only effect; cell line not stated here; note: nearly all actives have a fitted effect of over 65% in size
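PINK1 protein, normally rapidly degraded, was detected by immunofluorescence after 24 hour compound treatment of a stable cell line. Titration data (5 concentrations) came from laser-scanning cytometry, with CCCP-treated wells as controls.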
KB-V1 cytotox: kills drug-selected multidrug resistant KB-V1 cells. KB-V1 MDR cells viability, CellTiter-Glo, 72 h. Potency, µM (titrated, usually from 46.1 µM), hits mostly cytotoxic. 400,000 compounds, 3.4% hits. AID 1347076; note: nearly all actives have a fitted effect of over 60% in size
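Potencies derive from concentration-effect curves fitted to normalized luminescence (CellTiter-Glo) of KB-V1 cells treated for 72 h at 37 degrees C in phenol-red-free DMEM containing 10% FBS.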
SW480 rereplic: inducers of DNA re-replication in SW480 colon cancer cells. SW480 DNA re-replication, Hoechst DNA content imaging, 48 h. 340,000 compounds, 1.8% hits. Potency, µM (highest dose often 46.1 µM), hits mostly activators; note: nearly all actives have a fitted effect of over 55% in size
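Image-based DNA-content assay: after two days of treatment, nuclei were labelled with the DNA dye Hoechst and imaged, and hits were compounds raising the count of nuclei showing high fluorescence intensity.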
MCF10A rereplic: induces DNA re-replication in MCF 10a normal breast cells; 350,000 compounds, 2.9% hits; AID 624296; MCF 10A DNA re-replication, Hoechst nuclear intensity, 48 h; Potency, µM (top dose mostly 46.1 µM), usual class: activators; note: nearly all actives have a fitted effect of over 50% in size
12-LOX inh: ALOX12 (human) lipoxygenase inhibition. purified 12hLO, xylenol orange hydroperoxide absorbance. AID 1671190. 580,000 compounds, 1.1% hits. Potency, µM (series often up to 108 µM), most hits filed as inhibitors. P18054
Target sequence (P18054 whole entry, looked up): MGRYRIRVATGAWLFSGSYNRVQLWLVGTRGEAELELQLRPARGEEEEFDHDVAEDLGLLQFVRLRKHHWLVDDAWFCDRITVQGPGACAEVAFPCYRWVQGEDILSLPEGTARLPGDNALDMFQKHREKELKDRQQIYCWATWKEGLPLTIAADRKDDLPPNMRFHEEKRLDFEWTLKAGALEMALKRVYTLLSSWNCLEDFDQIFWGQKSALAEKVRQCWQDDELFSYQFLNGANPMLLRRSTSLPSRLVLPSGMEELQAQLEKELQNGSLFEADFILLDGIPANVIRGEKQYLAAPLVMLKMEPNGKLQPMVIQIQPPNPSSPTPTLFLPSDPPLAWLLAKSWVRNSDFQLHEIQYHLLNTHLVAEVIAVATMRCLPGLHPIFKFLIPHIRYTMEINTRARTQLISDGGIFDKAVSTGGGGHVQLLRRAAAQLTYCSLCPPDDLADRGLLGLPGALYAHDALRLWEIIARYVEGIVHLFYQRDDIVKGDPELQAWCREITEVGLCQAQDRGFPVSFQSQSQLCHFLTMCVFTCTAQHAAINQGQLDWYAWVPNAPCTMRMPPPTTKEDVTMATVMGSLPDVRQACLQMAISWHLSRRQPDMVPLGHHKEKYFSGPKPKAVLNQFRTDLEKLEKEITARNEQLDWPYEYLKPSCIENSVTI
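Hydroperoxide product was detected by ferrous iron/xylenol orange as the 573 to 405 nm absorbance ratio. Arachidonic acid at 40 uM (final) was turned over for 30 min at room temperature by 150 nM human 12hLO, pH 7.0 Hepes buffer, after 15 min compound preincubation.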
KB-3-1 tox: KB-3-1 parental cell cytotoxicity. KB-3-1 viability, CellTiter-Glo ATP luminescence, 72 h. Potency, µM (titrated, usually from 46.1 µM), most hits filed as cytotoxic. 400,000 compounds, 1.4% hits; note: nearly all actives have a fitted effect of over 60% in size
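Using CellTiter-Glo luminescence, growth of non-resistant KB-3-1 adenocarcinoma cells is assessed 72 h after pin-tool compound addition at 37 °C. Normalized responses across the concentration series yield fitted curves.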
Numbers stand for hits; – = inactive; ? = inconclusive; · = no result shown; ! = a repeat was not active; [ ] = another dose, or the depositor's remark. Shown are actives, neighbours in structure and some others; about 5.8% of the full set was active somewhere. Unless noted, calls come from the whole dose curve; as a rule, active = well fitted curve in the direction sought with a large enough effect; inconclusive = small, poorly fitted or top-dose-only effect, or another doubt; inactive = no such curve, though single readings can be large; an effect the other way counts as inactive or inconclusive.

SMILES | PINK1 expr mod | KB-V1 cytotox | SW480 rereplic | MCF10A rereplic | 12-LOX inh | KB-3-1 tox
COC(=O)CCCn1cc(CN2CC(N3CCN(Cc4cccc(C)c4)CC3)CS2(=O)=O)nn1 (stereo unspecified) | – | ? | · | · | 7.08µM | –
C=CCN(CC=C)C(=S)NC(=O)c1ccc(-c2ccccc2)cc1 | – | 5.8µM | – | ? | ? | ?
CC(C)OCCCNc1nc2c(c(=O)n(C)c(=O)n2C)n1Cc1ccccc1Cl | · | · | · | · | – | ·
CC(CC(=O)Nc1ccc2c(c1)c(=O)n(C)n2-c1ccc2ccccc2c1)C(F)(F)F (stereo unspecified) | – | 5.8µM | · | · | – | 5.8µM
Cc1nn(Cc2ccc(Cl)cc2Cl)c(C)c1NC(=O)c1nn(C)cc1Cl | – | ? | – | – | – | ?
CCSc1ccccc1C(=O)Nc1cccc(OC)c1 | – | 18.4µM | – | – | – | –
COc1ccc(C)cc1-n1nnnc1SCC(=O)Nc1cc(C)on1 | – | – | – | – | – | –
CCOc1ccccc1NC(=O)CCC(=O)Nc1ccccc1OCC | – | – | – | – | – | –
Fc1ccc(-c2nc(COc3ccccc3F)co2)cc1 | · | · | · | · | – | ·
CCOC(=O)c1c(C)[nH]c(C(=O)C(C)Nc2ccccc2OC)c1C (stereo unspecified) | · | · | · | · | – | ·
COc1ccc(NC(=O)c2cccnc2NCCc2ccccc2)cc1 | ? | ? | ? | – | 44.7µM | –
Cc1cc(C)c2c3c(sc2n1)C(c1cccc(F)c1)C(C#N)=C(N)O3 (stereo unspecified) | – | ? | 18µM | 8.2µM | ? | –
CC(C)CNC(=O)c1cccc(NC(=O)Cc2ccc(Br)cc2)c1 | – | 3.3µM | 1.5µM | – | ? | ?
O=C(Nc1cccc(Cl)c1)N1CCOC(CN(CC2CC2)C(=O)c2cccc(F)c2)C1 (stereo unspecified) | · | · | · | · | – | ·
COc1ccc(S(=O)(=O)Oc2ccc3oc(=O)cc(-c4cc5cccc(OC)c5o4)c3c2)cc1 | · | · | · | · | – | ·
CCc1nnc(CN2CCC(C(=O)Nc3cccc(-c4ccco4)c3)CC2)o1 | · | · | · | · | – | ·
O=C(CCl)Nc1cc2[nH]c(=O)[nH]c2cc1Br | – | 15µM | ? | 21µM | – | ?
Cc1[nH]c(=S)c(C#N)c(C)c1C(=O)Nc1ccccc1 | – | – | – | – | 25.1µM | –
Cc1nc(SC(C)C(=O)NCC2CCCO2)c2cc(-c3ccccc3)sc2n1 (stereo unspecified) | – | ? | ? | 12µM | – | ?
O=C1Oc2ccccc2C(=O)C1C(CC(O)c1ccc(-c2ccc(Br)cc2)cc1)c1ccccc1 (stereo unspecified) | · | · | – | 30µM | · | ·
FC(F)(F)c1ccccc1Cc1c(-c2ccc(Cl)cc2)nc2ccc(Br)cn12 | – | – | · | · | 40µM | ?
Cc1cc(C)n(-c2nc3ccccc3nc2N2CCCC2)n1 | – | 13µM | – | – | – | –
CC(C)SC1=NC(C)(C)C=C(/C=C/c2ccc(Cl)cc2Cl)N1 | – | – | ? | 8.2µM | ? | ?
O=C(N/N=C/c1ccco1)C1CC1(c1ccccc1)c1ccccc1 (stereo unspecified) | – | 21µM | – | – | – | –
Cc1ccc(Cl)cc1NC(=O)C[n+]1ccc(Cc2ccc([N+](=O)[O-])cc2)cc1 | ? | ? | – | ? | ? | 10µM
SMILES | PINK1 expr mod | KB-V1 cytotox | SW480 rereplic | MCF10A rereplic | 12-LOX inh | KB-3-1 tox
COc1ccc(/C=C2\Sc3ccc(C(=O)N4CCN(Cc5ccccc5)CC4)cc3N(C)C2=O)cc1OC | – | – | ? | 20.6µM | – | –
Cc1nn(C)cc1C(=O)N1C[C@@H](CO)[C@H](c2ccncc2)C1 | · | · | · | · | 50µM | ·
COc1cccc(NC(=O)c2cc([N+](=O)[O-])ccc2NCc2cccnc2)c1 | – | 3.7µM | – | – | – | –
CCCOc1ccc(-c2nc(C#N)c(NCc3ccccc3Cl)o2)cc1 | · | · | · | · | – | ·
CC1CCc2c(C(=O)NCCN3CCOCC3)csc2C1 (stereo unspecified) | – | – | – | – | – | –
O=C(NCc1cccc(Br)c1)c1ncoc1-c1cccs1 | · | · | · | · | – | ·
CN(CC(=O)NCCc1ccc(S(N)(=O)=O)cc1)Cc1c(F)cccc1Cl | – | – | – | – | – | –
Cc1ccc(-c2noc(CSc3nnc(Cc4ccccc4)n3-c3cccc(C)c3)n2)cc1 | ? | – | – | 18.4µM | – | ?
Cc1cccc(NC(=O)CN2C(=O)S/C(=C\c3ccc(-c4cccc(C(=O)O)c4C)o3)C2=O)c1 | – | – | ? | 23µM | – | –
Cc1ccc(C2=C(O)c3ccccc3C(=O)C2=O)cc1 | – | – | – | – | ? | –
Cc1onc(-c2ccccc2Cl)c1C(N)=O | – | – | – | – | – | –
COc1ccc(S(=O)(=O)NCC2CCC(C(=O)N[C@@H](C)C(=O)NCc3ccco3)CC2)cc1 (stereo partly specified) | · | · | · | · | – | ·
Cc1c(/C=N/NC(N)=O)c2ccccn2c1C(=O)c1ccncc1 | – | – | – | – | ? | –
COCCn1c(SCC(=O)c2cc(C)ccc2C)nnc1-c1ccc(Cl)cc1 | · | · | · | · | – | ·
Cc1ccc(/C(C#N)=C\c2ccc(N3CCOCC3)o2)cc1 | ? | – | – | – | 13µM | –
COc1cc(OC)c2c(C)c(CC(=O)Nc3ccc4c(c3)OCO4)c(=O)oc2c1 | · | · | · | · | – | ·
Cc1cc(C)c2[nH]c(C)c(CN3CC4(C)CC3CC(C)(C)C4)c(=O)c2c1 (stereo unspecified) | · | · | · | · | – | ·
CCOc1ccccc1/C=N/Nc1ccnc(=O)[nH]1 | – | – | – | – | ? | –
CC(=O)c1c(C)[nH]c(C(=O)C(C)Sc2nnc(NC3CC3)s2)c1C (stereo unspecified) | – | · | – | 18µM | – | ·
CCCCNc1c2c(nc3c(-c4ccccc4)c(C)nn13)CCC2 | – | 23µM | – | – | – | –
Cc1cc(C(=O)O)ccc1-c1ccc(/C=N/O)o1 | · | · | · | · | – | ·
Cc1cc(C(=O)CSc2nnc(-c3ccccc3)n2C)c(C)n1C | – | 7.3µM | – | – | – | –
Cc1ccc(-c2ocnc2C(=O)Nc2ccc(C)c(Cl)c2)o1 | · | · | · | · | – | ·
O=C(Nc1ccc2oc(-c3ccccc3)nc2c1)c1ccc(Cl)cc1 | · | · | · | · | – | ·
N#Cc1ccc2c(=O)n(-c3ccccc3)sc2c1 | – | ? | · | · | 0.45µM | ?
SMILES | PINK1 expr mod | KB-V1 cytotox | SW480 rereplic | MCF10A rereplic | 12-LOX inh | KB-3-1 tox
COc1ccc(C2NC(=O)c3ccccc3N2)cc1OC (stereo unspecified) | – | – | – | ? | ? | –
CCn1c(SCc2nc(-c3ccc(OC)c(OC)c3)no2)nnc1-c1cccs1 | – | 9.2µM | – | – | – | –
O=C(Cc1ccc(Br)cc1)NCc1ccccc1 | – | 4.61µM | 5.8µM | 5.8µM | – | 5.8µM
Cc1nn(Cc2ccc(Cl)cc2)c(C)c1NC(=O)c1cc(-c2ccc3c(c2)OCO3)on1 | – | – | ? | 4.61µM | – | 4.11µM
COc1ccc(S(=O)(=O)Nc2cccc(-c3ccc4nncn4n3)c2)cc1F | – | ? | 5.2µM | 5.8µM | – | –
COc1ccc(CCNS(=O)(=O)c2ccc(N3CCCC3=O)cc2)cc1 | – | – | – | ? | – | –
Nc1c(C(=O)c2ccccc2)sc2nsc(SCCN3CCOCC3)c12 | – | ? | ? | 13µM | – | –
COCC(=O)N[C@H]1CO[C@H]2[C@@H]1OC[C@@H]2Nc1nccc(-c2ccc(OC)cc2)n1 | · | · | · | · | – | ·
